Experiment [1] can be described thus: yeast 75Q aggregation reduction – 75Q-TubU reporter (AID 1593). As to conditions: Yeast 75Q polyglutamine aggregation reporter.
Experiment [2] in a line: blockers of cytochrome c efflux from mitochondria – biochemical, purified mitochondria (AID 1603).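 Also: mouse liver mitochondria challenged with calcium chloride; signal normalized to the plate average as 100%.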 The following applies: stronger effect = lower value.
A short description of experiment [3]: polyglutamine aggregate formation blockers (AID 1604). As to conditions: polyglutamine-induced protein aggregation inhibition assay; stronger effect = higher value; tested at 2.5 µM.
Experiment [4] can be described thus: Wnt pathway potentiators raising nuclear beta-catenin – imaging, WNT3A-conditioned medium, mouse C2C12, NPC library, primary screen (AID 1117326; in the data active = nuclear beta-catenin stimulation mostly above about 4.2%, no sharp cut-off; inactive = mostly below about 10%). The following applies: stronger effect = higher value.
A short description of experiment [5]: stimulators of insulin release from INS-1E, primary screen, cell-based, 5 mM glucose, NPC library (AID 1117329;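 active = compound raises insulin release from rat beta cells at 5 mM glucose, no numeric limit stated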). The following applies: rat INS-1E insulin secretion, at 10 µM, stronger effect = higher value.
A short description of experiment [6]: growth inhibition of GSK3B-pretreated HCT116 cells – cell-based, CellTiter-Glo, 0.2 to 20 µM (AID 1117336;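 active = compounds lowering colon cancer cell viability after pretreatment blocking the GSK3B kinase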). As to conditions: HCT116 viability after GSK3B inhibitor, at 20 µM, stronger effect = higher value. A general note: Cellular ATP, detected with luciferase, serves as a proxy for viable cell number.
Experiment [7] is described as follows: inhibition of endothelial tube formation, primary screen, imaging, VEGF stimulated, CD31 staining, tube area, NPC library (AID 1117340;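 active = compound that reduces growth-factor-driven endothelial tube area in a mixed cell culture, no cutoff stated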). The following applies: VEGF-stimulated ADSC/ECFC co-culture, at 10 µM, stronger effect = higher value.
A short description of experiment [8]: GLP1 release stimulators, primary, NCI-H716, NPC library (AID 1117341;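 active = compound raises GLP1 secretion from the human gut endocrine cells, with no numeric limit stated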). As to conditions: NCI-H716 cells, at 10 µM, stronger effect = higher value.
Experiment [9] can be described thus: HCT116 colon cancer cell growth inhibition, primary screen, CellTiter-Glo luminescence, NPC library (AID 1117342;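 active = compounds that lower survival of HCT116 colon cancer cells in the luminescence readout, no numeric limit stated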). The following applies: at 20 µM (top of the series).
Experiment [10] in a line: reduced SW480 viability measured with CellTiter-Glo, NPC library, primary (AID 1117343;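 active = compounds that lower viability of the colon cancer cells in the luminescence readout, with no numeric limit stated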). The following applies: CellTiter-Glo luminescence; at 20 µM (top of the series).
Experiment [11] in a line: NPC library primary testing for decreased DLD-1 cell viability via CellTiter-Glo (AID 1117346;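 active = compounds that lower survival of DLD-1 colon cancer cells in the luminescence readout, no cutoff given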). As to conditions: DLD-1 viability, CellTiter-Glo luminescence; at 20 µM (top of the series).
Experiment [12] addresses 6-phosphogluconate dehydrogenase, decarboxylating (Homo sapiens) (UniProt P52209). Kind of experiment: inhibition of human phosphogluconate dehydrogenase – biochemical, recombinant enzyme, NADPH absorbance, primary screen (AID 1159550;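 active = at least 20% inhibition of 6-phosphogluconate dehydrogenase activity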). As to conditions: recombinant 6PGD, NADPH absorbance 341 nm; at 10 µM; stronger effect = higher value.
The nature of experiment [13]: EMT-state selective cytotoxicity in co-culture – imaging, PC-3E GFP, TEM4-18 mCherry, primary screen (AID 1345086;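 active = compounds killing one labelled cell type while sparing the other, by normalised counts and ratio limits, not self-fluorescent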;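 as to all read-outs here: cells exposed to compound for 72 h before imaging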;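 as to red/green cell ratio (normalised): normalised mesenchymal count divided by normalised epithelial count so high means epithelial killing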). As to conditions: PC-3E GFP / TEM4-18 mCherry co-culture, imaging cell counts, at 1 µM; for red/green cell ratio (normalised): actives lie on both sides.
Experiment [14] has as its system Aerobactin synthetase IucA (Klebsiella pneumoniae hvKP1). Kind of experiment: IucA enzyme inhibition, primary screen, biochemical, Spectrum library (AID 1346200; call rule not given here;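 also: 100% = wells without compound and 0% = wells lacking enzyme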). As to conditions: malachite green pyrophosphate, A620, at 8 µM, stronger effect = lower value.
Experiment [15] can be described thus: viability loss with induced miR-34 in A549 – imaging, A549 dox-inducible miR-34, nuclei and caspase counts, primary screen (AID 1347080;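 active = compounds whose cell count with miR-34 switched on is under 0.7 times the count with it off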). As to conditions: A549 miR-34 inducible, Hoechst nuclei count, 48 h.
The nature of experiment [16]: MELAS cybrid and Rieske KO viability enhancers – cell-based, MELAS cybrids, Rieske KO mouse fibroblasts, CellTiter-Glo, primary screen (AID 1508586;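 active = mean z-score across replicates of 1.96 or higher in either the MELAS or the Rieske mutant cell line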;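 also: z relative to plate mean and SD of compound and empty wells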). As to conditions: low glucose.
Experiment [17] addresses NAD(+) hydrolase SARM1 (Homo sapiens) (UniProt Q6SZW1). Description: blocking NAD cleavage by SARM1 SAM-TIR – cell lysate, NAD-Glo luminescence (AID 1508614;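 active = compound whose remaining NAD level is above about 45 nM, limit read from the data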;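 also: higher remaining NAD means stronger inhibition of SARM1 NADase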). As to conditions: SAM-TIR HEK293T lysate NADase, at 1 µM, stronger effect = higher value.
Experiment [18] concerns the target Mitogen-activated protein kinase 7 (Homo sapiens) (UniProt Q13164). Description: Gal4-ERK5 driven luciferase induction – cell-based, HTS, primary screen (AID 1508626;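 active = luciferase signal above three times the same-plate solvent-only control wells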;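 also: luciferase driven by Gal4-ERK5 fusion binding five Gal4 sites before minimal TATA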). As to conditions: HeLa Gal4-ERK5 transactivation, 18 h, at 5 µM, stronger effect = higher value.
The nature of experiment [19]: galactose survival enhancers in mitochondrial complex I cybrids – cell-based, galactose medium, ATP luminescence, primary screen (AID 1645843).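 Also: positive z means more ATP and so rescue of galactose-driven cybrid death.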 The following applies: complex I mutant cybrid cells, 72 h, stronger effect = higher value.
Experiment [20] in a line: P. berghei load reduction in hepatocytes – cell-based, HepG2, luciferase luminescence, HepG2 viability, primary screen (AID 624349; in the data active = parasite load remaining mostly below about 12%, no sharp cut-off; inactive = mostly above about 10%;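 also: 100% = mean of DMSO negative control wells on the same plate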). As to conditions: P. berghei liver stage in HepG2, luciferase luminescence, concentration not given here; parasite load remaining: stronger effect = lower value; viability: measured here: HepG2 viability without parasites.
[21] abbreviates: measured here: epithelial PC-3E GFP cell survival.
Where [22] appears, read: measured here: mesenchymal TEM4-18 mCherry cell survival.
Where [23] appears, read: measured here: total cells without miR-34 induction.
Setting [24] is: MELAS cybrid survival, CellTiter-Glo 48 h, stronger effect = higher value.
Setting [25] is: Rieske KO mouse fibroblast survival, CellTiter-Glo 72 h.

Values joined by “and” are separate entries in the source; they are usually repeats but may differ in a detail not shown here. Equal entries are not always repeated. Some compounds were tested as several samples or in several runs, with calls that do not always agree. Active and inactive are the calls of the source.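 The calls were made as follows, unless noted: active = z-score of at least 1.8 in each of two replicates, scored against plate mean and spread of sample wells; inactive = the rest.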

6-phosphogluconate dehydrogenase, decarboxylating (Homo sapiens), sequence (P52209 whole entry, looked up): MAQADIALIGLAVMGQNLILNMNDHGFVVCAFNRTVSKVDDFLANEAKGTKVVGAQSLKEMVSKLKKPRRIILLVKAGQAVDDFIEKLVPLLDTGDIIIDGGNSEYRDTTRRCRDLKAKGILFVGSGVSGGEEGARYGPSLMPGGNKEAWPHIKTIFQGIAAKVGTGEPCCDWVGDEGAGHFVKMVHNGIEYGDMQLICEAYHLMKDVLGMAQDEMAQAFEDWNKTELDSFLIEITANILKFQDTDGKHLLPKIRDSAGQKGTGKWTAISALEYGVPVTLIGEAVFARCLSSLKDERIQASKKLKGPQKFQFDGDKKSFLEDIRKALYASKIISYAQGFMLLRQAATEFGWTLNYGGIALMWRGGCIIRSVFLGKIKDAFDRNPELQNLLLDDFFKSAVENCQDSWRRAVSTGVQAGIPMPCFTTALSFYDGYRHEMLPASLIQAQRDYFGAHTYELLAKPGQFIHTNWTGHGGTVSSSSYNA
Mitogen-activated protein kinase 7 (Homo sapiens), sequence (Q13164 whole entry, looked up, the tested form may be a part): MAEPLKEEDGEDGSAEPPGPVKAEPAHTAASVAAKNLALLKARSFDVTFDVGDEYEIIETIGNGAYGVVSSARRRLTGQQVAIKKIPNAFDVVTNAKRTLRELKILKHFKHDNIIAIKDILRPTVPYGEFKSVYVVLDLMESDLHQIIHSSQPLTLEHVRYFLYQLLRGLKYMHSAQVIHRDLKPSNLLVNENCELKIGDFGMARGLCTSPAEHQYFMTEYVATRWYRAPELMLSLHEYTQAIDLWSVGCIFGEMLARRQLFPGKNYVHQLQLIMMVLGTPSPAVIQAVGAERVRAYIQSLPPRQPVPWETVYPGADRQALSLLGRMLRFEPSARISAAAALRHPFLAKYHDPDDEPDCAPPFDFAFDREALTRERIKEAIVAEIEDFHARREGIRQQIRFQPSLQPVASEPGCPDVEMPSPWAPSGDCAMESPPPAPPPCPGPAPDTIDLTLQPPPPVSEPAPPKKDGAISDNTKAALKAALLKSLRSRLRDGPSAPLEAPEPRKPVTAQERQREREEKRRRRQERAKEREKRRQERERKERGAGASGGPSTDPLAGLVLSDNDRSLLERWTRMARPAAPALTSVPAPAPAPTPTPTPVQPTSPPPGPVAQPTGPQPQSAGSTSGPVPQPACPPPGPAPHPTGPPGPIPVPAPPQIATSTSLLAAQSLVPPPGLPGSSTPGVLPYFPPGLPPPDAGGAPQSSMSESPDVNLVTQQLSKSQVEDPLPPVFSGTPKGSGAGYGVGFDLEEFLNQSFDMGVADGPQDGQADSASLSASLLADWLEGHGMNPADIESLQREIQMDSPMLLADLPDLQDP
NAD(+) hydrolase SARM1 (Homo sapiens), sequence (Q6SZW1 whole entry, looked up, the tested form may be a part): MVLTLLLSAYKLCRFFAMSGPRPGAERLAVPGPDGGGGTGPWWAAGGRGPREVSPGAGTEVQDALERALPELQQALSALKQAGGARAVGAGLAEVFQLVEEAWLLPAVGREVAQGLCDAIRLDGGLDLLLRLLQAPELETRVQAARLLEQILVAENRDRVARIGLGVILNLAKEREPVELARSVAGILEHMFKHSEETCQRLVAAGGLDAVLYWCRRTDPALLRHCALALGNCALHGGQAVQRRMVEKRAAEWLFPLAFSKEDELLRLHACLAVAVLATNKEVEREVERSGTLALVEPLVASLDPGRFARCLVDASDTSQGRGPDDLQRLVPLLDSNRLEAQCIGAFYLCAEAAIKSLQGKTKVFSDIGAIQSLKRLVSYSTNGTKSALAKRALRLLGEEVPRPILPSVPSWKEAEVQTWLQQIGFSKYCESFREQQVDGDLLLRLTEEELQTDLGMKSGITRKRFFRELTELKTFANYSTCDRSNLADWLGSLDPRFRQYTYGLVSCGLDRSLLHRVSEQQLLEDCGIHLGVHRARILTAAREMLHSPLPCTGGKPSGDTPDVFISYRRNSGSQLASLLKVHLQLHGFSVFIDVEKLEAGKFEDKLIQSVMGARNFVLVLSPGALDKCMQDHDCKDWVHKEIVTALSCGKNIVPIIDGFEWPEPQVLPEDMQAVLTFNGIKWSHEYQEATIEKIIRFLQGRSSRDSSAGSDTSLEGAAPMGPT

Take `CN(C)[C@@H]1C(=O)C(C(N)=O)=C(O)[C@@]2(O)C(=O)C3=C(O)c4c(O)cccc4[C@@](C)(O)[C@H]3C[C@@H]12`: the score in [1] turned out to be 0.85. The cytochrome c release ratio in experiment [2] was determined as 2.45. Further, in experiment [3], the inhibition of aggregation stood at 47.2%. For the same compound, the nuclear beta-catenin stimulation in experiment [4] (at 10 µM) is 1% (inactive); in experiment [4] (stimulation, at 2 µM) it was 1.9%. Also, the insulin secretion stimulation in experiment [5] was 2.5% (inactive). Besides, the viability decrease in experiment [6] is -202% (inactive). Moreover, the tube area decrease in experiment [7] was 9.8% (inactive). For the same compound, in experiment [8], the GLP1 secretion stimulation is -2.8% (inactive). The inhibition of viability in experiment [9] was 12.1% (inactive). For the same compound, the results for the viability decrease (inhibition) in [10] and in [11] were 43.4% (inactive) and 73.3% (active), respectively. Besides, the inhibition (as a rule, the drop in the measured response relative to a control, in per cent) in experiment [12] is -5.09% (inactive). In experiment [13], the red/green cell ratio (normalised) was 0.98 (inactive) and 1.18 (inactive). Besides, the normalised cell number in experiment [13] (setting [21]) is 0.93 and 1.05; in experiment [13] (setting [22]) it was 0.91 and 1.24. The activity remaining in [14] is 92.7% (inactive). For the same compound, the cell count in [15] (setting [23]) was 7550 and 8910 and 10100. The z-score in [16] (setting [24]) was 4.37 (active) and -3.68 (inactive) and 0.0486; in [16] (setting [25]), 0.792 and -3.53 and 2.26; in [19], 2.65 (active). Moreover, the remaining NAD in experiment [17] is 10 nM (inactive). Moreover, the luciferase signal in experiment [18] was 324 AU (active).
As to `O=C(CCCN1CCC2(CC1)C(=O)NCN2c1ccccc1)c1ccc(F)cc1`, the score in experiment [1] amounted to 1.06. In addition, in experiment [2], the cytochrome c release ratio stood at 1.21. In experiment [3], this compound returned an inhibition of aggregation of 87%. The nuclear beta-catenin stimulation in experiment [4] (at 10 µM) was 0.4% (inactive); in experiment [4] (stimulation, at 2 µM), 5.7%. Besides, the insulin secretion stimulation in experiment [5] was 1.8% (inactive). Further, in experiment [6], the viability decrease was 51.6% (active). In addition, in experiment [7], the tube area decrease was -3.9% (inactive). Further, the GLP1 secretion stimulation in experiment [8] was 8% (inactive). The inhibition of viability in experiment [9] is 60.5% (active). The figures for the viability decrease (inhibition) in [10] and in experiment [11] were 95.2% (active) and 83.7% (active), respectively. The inhibition in experiment [12] was -2.11% (inactive). Moreover, the red/green cell ratio (normalised) in experiment [13] was 1.18 (inactive). The figures for the normalised cell number in experiment [13] (setting [21]) and in experiment [13] (setting [22]) were 0.93 and 1.1, respectively. Further, in experiment [14], the activity remaining was 110% (inactive). For the same compound, the z-score in experiment [16] (setting [24]) was 0.0809 (inactive) and 0.865 (inactive); in experiment [16] (setting [25]) it was -0.502 and 0.666; in experiment [19] it was -1.13 (inactive) and 1.23 (inactive) and -1.53 (inactive). The remaining NAD in experiment [17] was 10 nM (inactive). Besides, in experiment [18], the luciferase signal was 60 AU (inactive).
For `C[C@]12CC[C@H]3[C@@H](CC=C4C[C@@H](O)CC[C@@]43C)[C@@H]1CC[C@@H]2O`, the nuclear beta-catenin stimulation in experiment [4] (at 10 µM) is 2.9% (inactive); in experiment [4] (stimulation, at 2 µM) it was -0.3%. Also, the insulin secretion stimulation in experiment [5] is -1% (inactive). In experiment [6], the viability decrease is 3.75% (inactive). Also, in experiment [7], the tube area decrease was -14.6% (inactive). Further, the GLP1 secretion stimulation in experiment [8] was -6% (inactive). Moreover, in experiment [9], the inhibition of viability was 5.2% (inactive). The viability decrease (inhibition) in experiment [10] was 28.6% (inactive); in experiment [11], 1.05% (inactive).
`O=c1[nH]oc2c1CCNC2`: the score in experiment [1] came out at 1.55. Besides, in [2], the cytochrome c release ratio came to 0.75. The inhibition of aggregation in experiment [3] was 73%. Besides, the parasite load remaining in experiment [20] was 119% (inactive). For the same compound, in experiment [20], the viability (as a rule, a per cent measure of how many cells are alive, often set against a control) came to 90%. Also, the nuclear beta-catenin stimulation in experiment [4] (at 10 µM) is 0.9% (inactive); in [4] (stimulation, at 2 µM) it was -0.2%. Also, the insulin secretion stimulation in experiment [5] was 1.95% (inactive). In addition, the viability decrease in experiment [6] was 23.2% (inactive). In addition, in experiment [7], the tube area decrease is 2% (inactive). Also, the GLP1 secretion stimulation in experiment [8] was 0.6% (inactive). Also, in [9], the inhibition of viability is 7% (inactive). For the same compound, the viability decrease (inhibition) in experiment [10] was -16.8% (inactive); in [11], 2.4% (inactive). In experiment [12], the inhibition was -2.26% (inactive). In addition, the red/green cell ratio (normalised) in experiment [13] was 1.27 (inactive). Also, the normalised cell number came out at 0.86 in experiment [13] (setting [21]) and 1.1 in experiment [13] (setting [22]). Besides, the activity remaining in experiment [14] was 105% (inactive). The fold change in experiment [15] (stronger effect = lower value) is 0.986 (inactive) and 0.895 (inactive) and 0.961 (inactive); in experiment [15] (measured here: relative caspase fold change +Dox/-Dox) it was 0.885 and 0.751 and 0.995. For the same compound, the cell count in experiment [15] (measured here: total cells with miR-34 induction, stronger effect = lower value) was 10200 and 8820 and 8460; in experiment [15] (setting [23]) it was 10400 and 9850 and 8810. Further, the z-score was 0.562 (inactive) in [16] (setting [24]); -0.393 in experiment [16] (setting [25]); 0.375 (inactive) and 2.83 (active) in experiment [19]. Moreover, the remaining NAD in experiment [17] was 10 nM (inactive). In addition, in [18], the luciferase signal is 104 AU (inactive).

Source of the values: PubChem BioAssay.
